HCT116 PTEN-null: growth suppression of PTEN-null HCT116, primary screen, cell-based, CellTiter-Glo; AID 827, 2007; HCT116 PTEN-null viability, 60 h; hits give low values; viability, % at 10 µM; 1.2% of 140,000 active;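 active = viability at or below a set limit, 4 SD under the median of all tested compounds, cut at about 3.7% in these data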;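 note: PTEN knockout HCT116 line with beta catenin targeted HCT116 as companion control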
WT yeast gro inh: growth inhibition of WT strain, primary screen, mitochondrial fusion inhibitor project, WT and mutant strains, chemical genetic; mitochondrial fusion phenotypic screen; inhibition, % at 10 µM; 2.1% of 190,000 active; AID 1362, 2008; in the data active = inhibition above about 58%; tested in S. cerevisiae
bCat KO growth: primary screen for growth suppressors in beta-catenin knockout HCT116 cells (colon tumor, human) | AID 818, 2007 | viability, % at 10 µM | HCT116 beta-catenin knockout viability, CellTiter-Glo, 60 h; hits give low values | 1.5% of 140,000 active;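 active = viability at or under a set limit, the compound median less 4 SD, cut at about 6% in these data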
hDAT+cocaine: changed hDAT dopamine uptake under cocaine IC80, either direction, primary screen, cocaine antagonist project, cell-based, LLC-PK1 hDAT, [14C]-dopamine uptake, MLSMR; LLC-PK1 hDAT cells, [14C]-dopamine uptake with cocaine IC80; actives deviate in either direction; B-score at 10 µM; Sodium-dependent dopamine transporter (Homo sapiens), Q01959; 1.3% of 110,000 active; AID 449768, 2010;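 active = Z score or B-score, a plate-position-corrected score, falls beyond the plate's 99.7% confidence bounds, in either direction; inactive = both scores lie inside the 99.7% bounds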
Target sequence (Q01959 whole entry, looked up): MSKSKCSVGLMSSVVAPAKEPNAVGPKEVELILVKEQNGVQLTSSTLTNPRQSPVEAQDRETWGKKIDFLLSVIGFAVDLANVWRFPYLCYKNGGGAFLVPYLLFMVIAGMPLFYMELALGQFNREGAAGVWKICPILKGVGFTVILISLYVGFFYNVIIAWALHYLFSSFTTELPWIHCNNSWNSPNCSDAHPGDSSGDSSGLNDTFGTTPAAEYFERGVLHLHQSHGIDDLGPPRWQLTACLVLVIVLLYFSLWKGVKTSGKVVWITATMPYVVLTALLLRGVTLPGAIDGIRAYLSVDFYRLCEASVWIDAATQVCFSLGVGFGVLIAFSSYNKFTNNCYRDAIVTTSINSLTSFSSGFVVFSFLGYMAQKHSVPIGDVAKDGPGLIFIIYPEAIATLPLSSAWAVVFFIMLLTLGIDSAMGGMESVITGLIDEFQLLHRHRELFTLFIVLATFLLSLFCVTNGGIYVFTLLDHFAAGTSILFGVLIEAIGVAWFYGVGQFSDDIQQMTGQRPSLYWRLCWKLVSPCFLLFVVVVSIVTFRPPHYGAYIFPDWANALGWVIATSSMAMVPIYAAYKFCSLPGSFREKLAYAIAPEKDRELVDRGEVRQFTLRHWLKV
A number is an active result; – = inactive; · = no result shown. A selection: hits, their analogues and other compounds. The true share with any hit is near 3.6%.

SMILES	HCT116 PTEN-null	WT yeast gro inh	bCat KO growth	hDAT+cocaine
S=C(Nc1cccc(Cl)c1)Nc1cccc2cnccc12	–	70.1	–	·
CCOC(=O)c1sc2nc(N3CCOCC3)c3c(c2c1N)CCCC3	–	–	–	–
O=C(N/N=C/c1cccn1-c1cccc(C(=O)O)c1)Nc1ccccc1	–	–	–	·
CCC(C)(C)n1nnnc1CN1CCC(NC(=O)c2ccc(Br)cc2)CC1	–	–	–	1.77
Cc1ccnc(-n2c(C)cc(C=O)c2C)c1	·	–	·	·
C=CCSc1nc2c(c(C3CC=CCC3)c1C#N)CCC2 (centres undefined)	–	61	–	–
COc1cccc(-c2nc(N3CCCCC3C)c3ccccc3n2)c1O (centres undefined)	–	63.5	–	–
CC(C)(C)c1ccc(NC(=O)COC(=O)c2ccc([N+](=O)[O-])s2)cc1	–	92	–	·
N#CCSc1nc2ccccc2c(=O)n1CCCC(=O)NCC1CCCO1 (centres undefined)	·	–	·	·
N/C(=N\OC(=O)Cc1ccc(-c2ccccc2)cc1)c1ccncc1	·	–	·	·
Cc1ccc(Nc2nc3c(c(=O)[nH]c(=O)n3C)n2Cc2ccc(F)cc2)cc1	–	–	–	–
CC(C)n1c2ccccc2c2cc([N+](=O)[O-])ccc21	–	–	–	·
O=C1C(N2CCOCC2)=C(n2nnc3ccccc32)C(=O)c2ccccc21	2.1	–	2.0	-3.9
CN(C(=O)c1cccc(COc2ccc(Cl)cc2Cl)c1)c1ccccc1	–	76.6	–	·
COC(CN(C(=O)CCl)C(C(=O)NC1CCCCC1)c1ccc(C)cc1)OC (centres undefined)	–	–	–	·
CCOC(=O)C1=C(NC(=S)NC(=O)c2ccccc2)c2ccccc2CC1(C)CC (centres undefined)	–	70	–	·
O=C(O)/C=C/c1cnn(-c2ccccc2)c1	·	–	·	·
CCOC(=O)C1CCN(c2c(C(=O)c3ccccc3)cnc3ccc(Cl)cc23)CC1	·	75	·	–
O=C(NC(Nc1nc2ccc([N+](=O)[O-])cc2s1)(C(F)(F)F)C(F)(F)F)c1ccccc1Cl	1.4	–	1.7	·
c1ccc2c(c1)CCN(c1ncnc3c1[nH]c1ccccc13)C2	–	72	–	–
Cc1cc(OC(=O)c2c(F)cc(F)cc2F)nc(C)n1	·	–	·	·
CC1=[N+](C)c2c(ccc3cccnc23)C1(C)C	·	82	·	·
CC(/C=N/n1c(COc2ccccc2)n[nH]c1=S)=C\c1ccccc1	–	75	–	–
CCOc1ccc(-c2c(C)n([O-])c3c([n+]2=O)CCCCC3)cc1	·	–	·	·
Cc1ccc(CN2CCNC(=O)C2CC(=O)N2CCN(c3ncccn3)CC2)o1 (centres undefined)	·	–	·	·
SMILES	HCT116 PTEN-null	WT yeast gro inh	bCat KO growth	hDAT+cocaine
O=S1(=O)C=C(Sc2nc3ccccc3s2)c2ccccc21	1.2	–	1.9	–
COc1ccccc1-c1cc(C(F)(F)F)nc(S(C)(=O)=O)n1	–	–	2.6	·
COC(=O)c1cc(=O)n(CCc2ccc(OC)cc2)c(=Nc2ccc(F)c(Cl)c2)s1	–	–	–	–
Cc1ccc(S(=O)(=O)c2nnn(-c3cccc(F)c3)c2N)cc1	·	–	·	·
O=C(O)C1CCCCC1C(=O)Nc1ccc(F)c(F)c1 (centres undefined)	–	–	–	·
CCN(CC)c1ccc(/C=N/NC(=O)Nc2ccccc2)cc1	·	–	·	·
COC(=O)C(CC(=O)c1ccc(Br)cc1)n1ccnc1 (centres undefined)	2.7	–	2.6	–
NC(=O)CNC(=O)[C@@H]1CC2(CC(c3ccc(Cl)cc3)=NO2)CN1C(=O)c1ccccc1 (some centres undefined)	–	–	–	–
CC(C)(C)c1ccc(/C=N/NC(=S)Nc2cccnc2)cc1	·	60	·	·
Cc1cc(C)n(C(=O)/C(C#N)=N/Nc2cc(Cl)cc(Cl)c2)n1	·	85	·	·
Cn1c(N/N=C2\CCCc3ccccc32)nc2c1c(=O)n(Cc1ccc(F)cc1)c(=O)n2C	1.2	–	1.2	·
Cc1cc(Br)c(OCc2ccc(C(=O)N/N=C3\CC4CC=CC34)cc2)c(Br)c1 (centres undefined)	–	75.7	–	·
Cc1ccc(S(=O)(=O)NC(N)=NCCc2ccc(Cl)cc2)cc1C	–	–	–	·
Cc1ccc(O)c(-c2cc(-c3ccccc3C)[nH]n2)c1	–	78	–	–
O=C1CCc2ccc(OCCCCN3CCN(c4cccc(Cl)c4Cl)CC3)cc2N1	·	83.6	·	–
COc1ccc(Cl)cc1NC(=S)N(CCN1CCOCC1)C1CCN(C(C)=O)CC1	·	–	·	·
CC1(OC(=O)c2cccs2)C(=O)C=C2C=C3CCCN3C=C2C1=O (centres undefined)	·	·	·	–
COc1ccc(C)cc1NC(=O)c1ccccc1NS(=O)(=O)c1ccc(Cl)s1	·	84.1	·	·
Cc1cc(C)nc(SC2=CS(=O)(=O)c3ccccc32)n1	1.8	–	2.0	-7.73
COc1ccc2[nH]c3c(N4CC(C)OC(C)C4)ncnc3c2c1 (centres undefined)	–	–	–	–
COc1ccccc1CN1C[C@@H]2C[C@@H](c3ccc(C)c(C)c3)N3CCC[C@@]23C1=O	·	–	·	·
CCCCNC(=O)[C@@H]1CC=C[C@@H]2CCN(Cc3ccc(Cl)c(Cl)c3)C(=O)[C@@H]21	·	·	·	–
CCOC(=O)c1c(C)[nH]c(C=C2C(=O)CCCC2=O)c1O	–	–	–	·
N#Cc1nc(-c2ccc(OCc3ccc(Cl)cc3)cc2)oc1N1CCC(C(N)=O)CC1	–	–	–	–
CC1CCc2ccccc2N1C(N)=Nc1ccccc1 (centres undefined)	·	–	·	·
SMILES	HCT116 PTEN-null	WT yeast gro inh	bCat KO growth	hDAT+cocaine
CSC1=NC(C)(C)C=C(/C=C/c2ccc(Cl)cc2Cl)N1	·	68.0	·	·
CC(C)Cn1c2c(c(O)c(C(=O)Nc3nccs3)c1=O)CCCC2	–	–	–	·
Cc1cc(N/N=C/c2ccc([N+](=O)[O-])o2)nc2ccccc12	·	–	·	·
CC[n+]1c(C=C2C=C(C)OC(C)=C2)sc2ccccc21	·	69	·	·
CCOC(=O)c1c(C2COc3ccccc3O2)csc1N (centres undefined)	–	–	–	–
COc1cccc(/C=N/Nc2ncnc3scc(-c4ccccc4)c23)c1O	–	–	–	·
CC(c1ccccn1)N(Cc1ccco1)C(=S)Nc1cccc(F)c1 (centres undefined)	·	–	·	·
Cc1cccc(N2CCN(C(=O)c3ccc4ncsc4c3)CC2)c1C	–	–	–	2.46
S=C(NCCc1ccccc1)N/N=C/C1CCCCC1	·	72	·	·
CCOc1ccc(C(=O)N/N=C/c2cccc3cccnc23)cc1	–	–	–	–
CN(C)c1ccc(/C=N/NC(=S)NCc2ccccc2)cc1	–	70	–	–
O=C(Nc1nc(-c2cccs2)c(C(=O)C(F)(F)F)s1)c1ccco1	·	–	·	·
Cc1cc(C)n(-c2nc(NCc3cccnc3)c3c4c(sc3n2)COC(C)(C)C4)n1	–	–	4.5	–

Source: PubChem BioAssay
